Source: the supplement of paper PMC6411743
± gives the standard deviation of the averaged measurements. About 6,500 targets were measured; listed, in parts, are those with the largest changes and a random draw of the rest.

Compound: Nc1ncnc2c1ncn2[C@@H]1O[C@H](COP(=O)(O)OP(=O)(O)OP(=O)(O)O)[C@@H](O)[C@H]1O [adenosine triphosphate]
Experiment: NP40-soluble protein abundance relative to vehicle (solubility fold change) (ratio); higher = more soluble protein in presence of ATP
How it was run: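 Jurkat crude lysate prepared with a Dounce homogeniser was treated at eight concentrations spanning 0.1 to 10 mM, 10 min at room temperature then 3 min at 37 °C. Solubilisation with 0.8% NP40 and benzonase and ultracentrifugation preceded TMT labelling of the supernatant for LC-MS/MS. Fold change against the detergent-processed vehicle was determined per replicate from vsn-normalised intensities, across three independent experiments.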

Chain of UniProt P19397 (P19397 whole entry): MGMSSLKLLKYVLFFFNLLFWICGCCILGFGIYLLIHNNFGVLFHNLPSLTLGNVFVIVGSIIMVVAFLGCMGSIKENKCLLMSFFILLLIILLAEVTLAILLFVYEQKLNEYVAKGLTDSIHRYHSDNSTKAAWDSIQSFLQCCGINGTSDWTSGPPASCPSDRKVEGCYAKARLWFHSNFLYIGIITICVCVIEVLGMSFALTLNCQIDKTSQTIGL
Chain of UniProt P49761 (P49761 whole entry, looked up): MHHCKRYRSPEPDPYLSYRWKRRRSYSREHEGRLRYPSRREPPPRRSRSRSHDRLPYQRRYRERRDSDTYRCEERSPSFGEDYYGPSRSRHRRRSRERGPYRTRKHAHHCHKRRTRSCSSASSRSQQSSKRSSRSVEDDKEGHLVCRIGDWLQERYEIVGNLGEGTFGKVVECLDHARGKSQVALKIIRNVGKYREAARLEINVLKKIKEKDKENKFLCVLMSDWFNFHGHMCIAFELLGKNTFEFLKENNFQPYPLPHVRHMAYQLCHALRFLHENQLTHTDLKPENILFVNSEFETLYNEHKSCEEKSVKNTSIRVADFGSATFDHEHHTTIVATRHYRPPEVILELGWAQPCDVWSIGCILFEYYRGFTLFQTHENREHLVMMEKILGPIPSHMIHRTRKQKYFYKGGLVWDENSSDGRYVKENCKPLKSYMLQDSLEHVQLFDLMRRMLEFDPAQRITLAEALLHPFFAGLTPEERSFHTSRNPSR
Chain of UniProt Q01415 (Q01415 whole entry): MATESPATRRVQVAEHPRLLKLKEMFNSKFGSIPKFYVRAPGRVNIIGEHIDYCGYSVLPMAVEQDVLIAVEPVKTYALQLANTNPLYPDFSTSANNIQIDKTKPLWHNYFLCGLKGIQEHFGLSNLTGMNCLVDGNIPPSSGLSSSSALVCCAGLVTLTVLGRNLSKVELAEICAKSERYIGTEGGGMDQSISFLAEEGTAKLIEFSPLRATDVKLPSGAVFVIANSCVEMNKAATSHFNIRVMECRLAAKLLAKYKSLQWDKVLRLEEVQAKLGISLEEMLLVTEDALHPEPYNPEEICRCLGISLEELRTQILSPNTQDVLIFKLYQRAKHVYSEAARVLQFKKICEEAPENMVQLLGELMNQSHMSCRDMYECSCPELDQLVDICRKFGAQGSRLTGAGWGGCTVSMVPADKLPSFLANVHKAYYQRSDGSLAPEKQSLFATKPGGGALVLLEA
Chain of UniProt P20933 (P20933 whole entry): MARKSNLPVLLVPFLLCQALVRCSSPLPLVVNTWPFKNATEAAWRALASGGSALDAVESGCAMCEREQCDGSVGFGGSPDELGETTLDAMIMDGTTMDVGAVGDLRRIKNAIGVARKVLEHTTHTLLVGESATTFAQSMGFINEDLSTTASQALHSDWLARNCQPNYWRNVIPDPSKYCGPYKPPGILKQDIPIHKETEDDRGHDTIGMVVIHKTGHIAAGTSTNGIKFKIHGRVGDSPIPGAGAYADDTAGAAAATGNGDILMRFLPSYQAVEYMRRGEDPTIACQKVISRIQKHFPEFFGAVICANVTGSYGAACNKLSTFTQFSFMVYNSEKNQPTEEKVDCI
Chain of UniProt P55273 (P55273 whole entry): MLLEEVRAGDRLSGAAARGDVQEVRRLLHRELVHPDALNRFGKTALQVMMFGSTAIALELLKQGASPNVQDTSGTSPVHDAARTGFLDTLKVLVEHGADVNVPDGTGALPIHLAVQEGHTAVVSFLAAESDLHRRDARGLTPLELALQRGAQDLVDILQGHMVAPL
Chain of UniProt P23246 (P23246 whole entry): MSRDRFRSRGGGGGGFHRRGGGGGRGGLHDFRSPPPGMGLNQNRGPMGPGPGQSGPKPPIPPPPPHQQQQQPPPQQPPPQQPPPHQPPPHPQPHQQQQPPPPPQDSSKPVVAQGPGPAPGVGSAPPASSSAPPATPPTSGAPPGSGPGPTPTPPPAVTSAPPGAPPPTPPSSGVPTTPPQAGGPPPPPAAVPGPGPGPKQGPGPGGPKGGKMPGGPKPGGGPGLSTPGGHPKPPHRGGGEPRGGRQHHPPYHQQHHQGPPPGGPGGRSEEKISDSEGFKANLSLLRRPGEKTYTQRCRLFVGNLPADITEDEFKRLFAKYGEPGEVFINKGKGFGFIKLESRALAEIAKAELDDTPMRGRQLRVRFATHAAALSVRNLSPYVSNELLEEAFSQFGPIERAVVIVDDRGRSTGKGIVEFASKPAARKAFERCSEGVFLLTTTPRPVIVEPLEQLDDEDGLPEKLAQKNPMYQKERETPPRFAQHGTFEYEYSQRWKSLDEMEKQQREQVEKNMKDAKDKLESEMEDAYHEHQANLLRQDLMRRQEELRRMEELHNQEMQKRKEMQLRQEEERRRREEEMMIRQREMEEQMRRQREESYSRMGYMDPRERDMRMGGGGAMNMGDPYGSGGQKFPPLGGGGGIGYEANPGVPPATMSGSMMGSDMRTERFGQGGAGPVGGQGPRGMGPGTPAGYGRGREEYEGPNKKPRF
Chain of UniProt O75446 (O75446 whole entry): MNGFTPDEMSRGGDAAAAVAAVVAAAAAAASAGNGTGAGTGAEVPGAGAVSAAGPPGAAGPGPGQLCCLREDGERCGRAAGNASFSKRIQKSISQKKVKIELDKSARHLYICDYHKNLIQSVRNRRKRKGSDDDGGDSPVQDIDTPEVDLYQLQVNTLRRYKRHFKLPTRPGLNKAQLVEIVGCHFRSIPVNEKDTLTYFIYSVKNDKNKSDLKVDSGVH
Chain of UniProt P59190 (P59190 whole entry): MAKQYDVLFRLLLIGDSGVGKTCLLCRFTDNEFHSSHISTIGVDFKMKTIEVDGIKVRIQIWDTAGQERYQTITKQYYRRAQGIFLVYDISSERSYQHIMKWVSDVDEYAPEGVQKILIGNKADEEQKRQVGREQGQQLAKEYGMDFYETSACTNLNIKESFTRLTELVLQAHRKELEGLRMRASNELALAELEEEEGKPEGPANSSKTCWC
Chain of UniProt O75400 (O75400 whole entry): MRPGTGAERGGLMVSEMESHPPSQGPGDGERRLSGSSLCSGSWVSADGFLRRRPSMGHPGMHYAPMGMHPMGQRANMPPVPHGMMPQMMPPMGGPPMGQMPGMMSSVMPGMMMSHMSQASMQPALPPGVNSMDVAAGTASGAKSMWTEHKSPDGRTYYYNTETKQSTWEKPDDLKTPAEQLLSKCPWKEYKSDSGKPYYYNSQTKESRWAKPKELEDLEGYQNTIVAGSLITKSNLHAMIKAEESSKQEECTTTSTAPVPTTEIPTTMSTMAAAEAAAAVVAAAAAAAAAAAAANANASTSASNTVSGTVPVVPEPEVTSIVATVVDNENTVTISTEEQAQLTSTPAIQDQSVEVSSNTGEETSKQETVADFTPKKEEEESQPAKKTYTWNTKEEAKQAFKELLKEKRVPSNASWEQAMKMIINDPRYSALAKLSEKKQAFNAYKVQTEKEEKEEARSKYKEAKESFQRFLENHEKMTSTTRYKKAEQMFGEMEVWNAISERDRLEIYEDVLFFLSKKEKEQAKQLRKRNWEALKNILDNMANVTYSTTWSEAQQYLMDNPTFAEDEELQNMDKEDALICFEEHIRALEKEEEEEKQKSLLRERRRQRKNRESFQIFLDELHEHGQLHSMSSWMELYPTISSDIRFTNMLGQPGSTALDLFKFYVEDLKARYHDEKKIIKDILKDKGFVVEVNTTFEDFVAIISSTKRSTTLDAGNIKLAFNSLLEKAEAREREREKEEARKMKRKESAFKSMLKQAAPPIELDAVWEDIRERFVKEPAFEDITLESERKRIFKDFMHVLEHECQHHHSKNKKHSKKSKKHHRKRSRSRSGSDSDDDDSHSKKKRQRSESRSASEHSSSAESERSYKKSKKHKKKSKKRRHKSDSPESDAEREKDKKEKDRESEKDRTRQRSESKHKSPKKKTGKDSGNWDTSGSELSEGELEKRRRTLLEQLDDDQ
Chain of UniProt O95786 (O95786 whole entry): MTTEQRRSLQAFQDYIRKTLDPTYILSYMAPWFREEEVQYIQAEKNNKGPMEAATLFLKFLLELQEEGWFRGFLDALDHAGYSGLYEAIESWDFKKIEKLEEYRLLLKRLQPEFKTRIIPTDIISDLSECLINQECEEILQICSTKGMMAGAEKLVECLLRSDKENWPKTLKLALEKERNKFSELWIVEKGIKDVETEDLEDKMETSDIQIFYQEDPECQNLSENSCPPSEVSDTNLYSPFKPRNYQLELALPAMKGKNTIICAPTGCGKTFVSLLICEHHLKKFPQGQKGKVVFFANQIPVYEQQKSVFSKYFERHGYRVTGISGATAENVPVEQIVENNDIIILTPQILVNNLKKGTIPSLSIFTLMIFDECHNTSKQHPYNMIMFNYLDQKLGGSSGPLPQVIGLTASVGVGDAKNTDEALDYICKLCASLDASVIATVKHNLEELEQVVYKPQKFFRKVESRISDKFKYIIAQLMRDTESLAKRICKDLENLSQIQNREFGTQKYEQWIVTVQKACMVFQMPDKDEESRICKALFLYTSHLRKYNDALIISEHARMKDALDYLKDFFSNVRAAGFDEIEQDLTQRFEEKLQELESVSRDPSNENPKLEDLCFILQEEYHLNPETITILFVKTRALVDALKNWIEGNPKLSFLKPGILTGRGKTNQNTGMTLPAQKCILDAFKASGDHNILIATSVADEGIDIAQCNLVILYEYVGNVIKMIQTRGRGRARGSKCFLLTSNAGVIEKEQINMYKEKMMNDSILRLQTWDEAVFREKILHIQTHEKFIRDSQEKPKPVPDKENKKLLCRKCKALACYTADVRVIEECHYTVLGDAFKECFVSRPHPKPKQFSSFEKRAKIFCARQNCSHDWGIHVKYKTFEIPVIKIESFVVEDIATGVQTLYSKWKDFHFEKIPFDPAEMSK
Chain of UniProt P36405 (P36405 whole entry): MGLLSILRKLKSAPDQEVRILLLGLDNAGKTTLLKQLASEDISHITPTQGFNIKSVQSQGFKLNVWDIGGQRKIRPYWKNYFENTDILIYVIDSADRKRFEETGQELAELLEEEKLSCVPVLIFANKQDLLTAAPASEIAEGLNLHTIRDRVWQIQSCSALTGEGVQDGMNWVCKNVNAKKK
Chain of UniProt P56381 (P56381 whole entry): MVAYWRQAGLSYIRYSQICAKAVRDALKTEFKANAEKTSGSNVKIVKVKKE

Target	NP40-soluble protein abundance (concentration: 1mM)	NP40-soluble protein abundance (concentration: 2mM)	NP40-soluble protein abundance (concentration: 4mM)	NP40-soluble protein abundance (concentration: 6mM)	NP40-soluble protein abundance (concentration: 8mM)	NP40-soluble protein abundance (concentration: 10mM)
UniProt O75400|O75400-2	1.35 ± 0.075	1.44 ± 0.086	1.65 ± 0.097	2.14 ± 0.13	2.39 ± 0.13	2.62 ± 0.2
TPMT (UniProt P51580)	1 ± 0.084	1 ± 0.077	0.985 ± 0.064	0.954 ± 0.12	0.992 ± 0.057	0.979 ± 0.044
CD53 (UniProt P19397)	0.898 ± 0.042	0.833 ± 0.05	0.85 ± 0.06	0.832 ± 0.049	0.823 ± 0.07	0.791 ± 0.093
GAA (UniProt P10253)	0.981 ± 0.012	1.01 ± 0.021	1 ± 0.028	0.972 ± 0.015	0.962 ± 0.055	0.997 ± 0.033
UniProt P49354|H0YCW1	1.05 ± 0.088	1.01 ± 0.059	1.03 ± 0.053	0.955 ± 0.12	1.04 ± 0.076	0.996 ± 0.062
UniProt P49903|P49903-2	1 ± 0.039	0.992 ± 0.02	0.962 ± 0.049	0.979 ± 0.068	0.966 ± 0.052	0.96 ± 0.042
UniProt P51114|P51114-2	1.644 ± 0.0088	1.79 ± 0.041	2.03 ± 0.048	2.17 ± 0.11	2.32 ± 0.039	2.4 ± 0.045
SAP30 (UniProt O75446)	0.93 ± 0.092	0.952 ± 0.092	0.907 ± 0.073	0.971 ± 0.15	0.96 ± 0.044	0.915 ± 0.13
CTBS (UniProt Q01459)	0.951 ± 0.04	0.98 ± 0.028	0.939 ± 0.038	0.957 ± 0.038	0.932 ± 0.032	0.955 ± 0.013
UniProt P54274|P54274-2	1.14 ± 0.12	1.27 ± 0.17	1.43 ± 0.17	1.69 ± 0.26	1.58 ± 0.25	1.88 ± 0.35
CST3 (UniProt P01034)	0.964 ± 0.083	0.971 ± 0.063	1 ± 0.11	1.03 ± 0.11	1.05 ± 0.15	1.05 ± 0.14
TMEM63A (UniProt O94886)	0.9962 ± 0.0062	1.016 ± 0.004	1.01 ± 0.023	1.0012 ± 0.00078	0.961 ± 0.024	0.979 ± 0.01
UniProt P59190	1.18 ± 0.054	2.37 ± 1.5	1.25 ± 0.21	1.16 ± 0.23	1.22 ± 0.2	1.18 ± 0.15
SFPQ (UniProt P23246)	1.125 ± 0.0082	1.302 ± 0.0053	1.67 ± 0.042	1.72 ± 0.18	1.81 ± 0.11	1.68 ± 0.17
GALK2 (UniProt Q01415)	0.938 ± 0.068	0.975 ± 0.073	0.985 ± 0.012	0.86 ± 0.12	0.956 ± 0.066	0.968 ± 0.037
UniProt O94925|O94925-3	1.02 ± 0.071	0.968 ± 0.035	0.981 ± 0.078	0.944 ± 0.05	0.978 ± 0.061	0.947 ± 0.039
UniProt P08621|P08621-2	1.33 ± 0.049	1.42 ± 0.083	1.59 ± 0.078	1.74 ± 0.096	1.88 ± 0.077	1.97 ± 0.14
HSP90AB1 (UniProt P08238)	1.01 ± 0.063	0.99 ± 0.052	0.983 ± 0.05	0.928 ± 0.069	0.953 ± 0.022	0.964 ± 0.064
PHKA2 (UniProt P46019)	0.975 ± 0.071	0.9386 ± 0.0054	0.92 ± 0.033	0.932 ± 0.087	0.95 ± 0.028	0.919 ± 0.029
RBM25 (UniProt P49756)	1.21 ± 0.074	1.33 ± 0.12	1.68 ± 0.22	2.25 ± 0.24	2.63 ± 0.34	3.08 ± 0.38

Target	NP40-soluble protein abundance (concentration: 1mM)	NP40-soluble protein abundance (concentration: 2mM)	NP40-soluble protein abundance (concentration: 4mM)	NP40-soluble protein abundance (concentration: 6mM)	NP40-soluble protein abundance (concentration: 8mM)	NP40-soluble protein abundance (concentration: 10mM)
EMD (UniProt P50402)	1.13 ± 0.096	1.16 ± 0.1	1.14 ± 0.11	1.11 ± 0.1	1.12 ± 0.086	1.15 ± 0.05
AKR1A1 (UniProt P14550)	0.989 ± 0.046	0.979 ± 0.047	0.956 ± 0.048	0.959 ± 0.086	0.986 ± 0.059	0.944 ± 0.05
UniProt P42285	1.07 ± 0.07	1.06 ± 0.035	1.09 ± 0.033	1.07 ± 0.031	1.2 ± 0.013	1.21 ± 0.066
CDKN1B (UniProt P46527)	0.964 ± 0.099	0.998 ± 0.057	0.985 ± 0.08	1.09 ± 0.077	0.919 ± 0.071	0.916 ± 0.1
UniProt P25398	0.879 ± 0.058	0.861 ± 0.073	0.813 ± 0.071	0.817 ± 0.087	0.761 ± 0.043	0.779 ± 0.061
COX5B (UniProt P10606)	0.9588 ± 0.0074	0.963 ± 0.013	0.966 ± 0.032	1.01 ± 0.028	0.936 ± 0.055	0.929 ± 0.012
UniProt P49761|P49761-1|P49761-3	1.317 ± 0.008	1.56 ± 0.035	1.54 ± 0.018	1.43 ± 0.13	1.81 ± 0.23	2.065 ± 0.019
UniProt P63218	0.812 ± 0.15	0.735 ± 0.17	0.799 ± 0.22	0.72 ± 0.12	0.77 ± 0.16	0.678 ± 0.18
UniProt P08134|Q5JR08	0.974 ± 0.053	0.998 ± 0.031	0.975 ± 0.024	1 ± 0.05	0.957 ± 0.067	0.971 ± 0.027
XPA (UniProt P23025)	0.975 ± 0.021	0.979 ± 0.033	0.965 ± 0.054	1.02 ± 0.027	0.954 ± 0.1	0.968 ± 0.05
UniProt Q01082|Q01082-3	0.887 ± 0.029	0.899 ± 0.014	0.928 ± 0.03	1.05 ± 0.037	1.04 ± 0.06	1.07 ± 0.048
ARL3 (UniProt P36405)	0.978 ± 0.0088	0.944 ± 0.057	0.937 ± 0.057	0.926 ± 0.066	0.945 ± 0.037	0.946 ± 0.049
DDX58 (UniProt O95786)	1.06 ± 0.097	1.03 ± 0.063	1 ± 0.05	0.978 ± 0.078	1.03 ± 0.056	1.01 ± 0.055
UniProt Q01196|Q01196-8|Q01196-2	1.07 ± 0.026	1.08 ± 0.024	1.11 ± 0.016	1.17 ± 0.034	1.15 ± 0.028	1.21 ± 0.034
HSPA4L (UniProt O95757)	0.964 ± 0.015	0.9785 ± 0.0092	0.951 ± 0.018	0.987 ± 0.018	0.937 ± 0.036	0.949 ± 0.019
BANF1 (UniProt O75531)	5.83 ± 1.6	5.36 ± 0.56	5.89 ± 1.4	6.26 ± 1.4	5.6 ± 0.81	5.02 ± 1.8
UniProt P12268|H0Y4R1	1.14 ± 0.2	0.858 ± 0.18	0.957 ± 0.03	0.745 ± 0.14	0.636 ± 0.064	0.587 ± 0.058
UniProt P26639	1 ± 0.1	0.988 ± 0.075	0.95 ± 0.078	0.928 ± 0.11	0.989 ± 0.054	0.949 ± 0.042
UROS (UniProt P10746)	0.973 ± 0.029	0.988 ± 0.041	0.98 ± 0.061	0.968 ± 0.038	0.95 ± 0.059	0.927 ± 0.054
ATRN (UniProt O75882)	0.928 ± 0.039	0.947 ± 0.048	0.975 ± 0.015	0.959 ± 0.095	0.896 ± 0.01	0.899 ± 0.057

Target	NP40-soluble protein abundance (concentration: 1mM)	NP40-soluble protein abundance (concentration: 2mM)	NP40-soluble protein abundance (concentration: 4mM)	NP40-soluble protein abundance (concentration: 6mM)	NP40-soluble protein abundance (concentration: 8mM)	NP40-soluble protein abundance (concentration: 10mM)
MTHFD2 (UniProt P13995)	1.02 ± 0.018	1.01 ± 0.02	0.995 ± 0.04	1.01 ± 0.043	1.01 ± 0.032	1 ± 0.026
UniProt P50750-2|P50750	1.18 ± 0.047	1.26 ± 0.047	1.38 ± 0.018	1.47 ± 0.13	1.64 ± 0.058	1.7 ± 0.1
CCNA2 (UniProt P20248)	0.998 ± 0.059	0.977 ± 0.027	0.993 ± 0.017	1.03 ± 0.046	0.9881 ± 0.0022	0.995 ± 0.05
RBM34 (UniProt P42696)	1.16 ± 0.026	1.21 ± 0.059	1.4 ± 0.097	1.57 ± 0.1	1.7 ± 0.18	1.85 ± 0.21
CDKN2D (UniProt P55273)	0.959 ± 0.065	0.928 ± 0.036	0.953 ± 0.046	0.953 ± 0.019	0.951 ± 0.024	0.872 ± 0.045
AGA (UniProt P20933)	0.925 ± 0.059	0.964 ± 0.07	0.978 ± 0.079	0.94 ± 0.081	0.914 ± 0.064	0.876 ± 0.071
HMGN2 (UniProt P05204)	1.06 ± 0.36	1.27 ± 0.42	1.29 ± 0.44	1.67 ± 0.9	1.55 ± 0.41	2.08 ± 1.5
RFC3 (UniProt P40938)	1.25 ± 0.036	1.3 ± 0.041	1.31 ± 0.041	1.31 ± 0.039	1.35 ± 0.061	1.36 ± 0.046
HMGN1 (UniProt P05114)	1.23 ± 0.32	2 ± 0.51	1.5 ± 0.35	1.88 ± 0.89	1.67 ± 0.38	1.95 ± 1.1
UniProt P62253	1.06 ± 0.053	1.05 ± 0.071	1 ± 0.07	1.01 ± 0.11	1.03 ± 0.097	0.947 ± 0.049
SNAP29 (UniProt O95721)	0.967 ± 0.086	0.943 ± 0.043	0.939 ± 0.055	0.967 ± 0.04	0.939 ± 0.036	0.877 ± 0.046
UniProt P56381	2.11 ± 1.8	0.927 ± 0.037	0.827 ± 0.014	1.2 ± 0.39	0.93 ± 0.067	0.875 ± 0.046
UniProt P62937|P62937-2	0.914 ± 0.063	1.02 ± 0.05	0.894 ± 0.091	0.992 ± 0.084	0.882 ± 0.11	0.962 ± 0.056
UniProt P28908|P28908-3	0.986 ± 0.073	0.999 ± 0.0037	1.08 ± 0.13	0.992 ± 0.073	0.951 ± 0.041	0.964 ± 0.026
LSM11 (UniProt P83369)	1.32 ± 0.26	1.26 ± 0.15	1.4 ± 0.17	1.62 ± 0.32	1.46 ± 0.2	1.69 ± 0.4
UniProt P09471-2	1.04 ± 0.059	0.979 ± 0.043	0.949 ± 0.052	0.975 ± 0.1	0.9637 ± 0.0096	0.969 ± 0.014
UniProt P21675|P21675-12|P21675-2|P21675-3|P21675-4|P21675-5|P21675-6|P21675-7|P21675-9	1.11 ± 0.067	1.11 ± 0.048	1.11 ± 0.066	1.15 ± 0.14	1.2 ± 0.079	1.19 ± 0.091
UniProt P13674|P13674-2	1.01 ± 0.0016	1.01 ± 0.022	0.994 ± 0.027	1.03 ± 0.054	1.01 ± 0.034	1.04 ± 0.045
TOP1 (UniProt P11387)	1.05 ± 0.019	1.088 ± 0.0094	1.22 ± 0.028	1.42 ± 0.035	1.599 ± 0.0062	1.78 ± 0.074
CRTAP (UniProt O75718)	1.11 ± 0.024	1.14 ± 0.032	1.16 ± 0.024	1.19 ± 0.034	1.19 ± 0.033	1.2 ± 0.052
